# According to PubChem BioAssay (NCATS):
# Inconclusive results are not listed. A number with no mark means an inactive call. Calls of active or inactive are those of the source. Calls follow the shape of the dose curve; as a rule, active = well fitted inhibition curve with a large enough effect; inconclusive = small, poorly fitted or top-dose-only effect; inactive = flat fitted curve, though single readings scatter.
# Tested on: CP329
# Test: qHTS profiling for inhibitors of Plasmodium falciparum proliferation (AID 504749); also: nearly all actives have a fitted effect of over 60% in size;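 as to activity, negative = inhibition: 0% = DMSO vehicle and full inhibition = artemisinin control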
# Settings: P. falciparum in erythrocytes, SYBR Green DNA, 72 h; series mostly up to 28.7 µM; activity, negative = inhibition: at the top concentration
# Summary of the method: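 Quantitative HTS: compounds pinned into medium, infected erythrocytes added (0.3% parasitemia, 2.5% hematocrit), 72 h culture at 37 C under 5% CO2. Saponin/Triton lysis with SYBR Green I, overnight RT, then fluorescence read.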
# Potency is read from the fitted curve at half-maximal effect.
SMILES,"activity, negative = inhibition [%]",Potency
OCCN1CC(O)C(O)C(O)C1CO (configuration not stated),2.29,
COc1cc2c(cc1O)CCN[C@@]21CS[C@H]2c3c(OC(C)=O)c(C)c4c(c3C(COC1=O)N1C2C2c3c(cc(C)c(OC)c3O)CC([C@@H]1O)N2C)OCO4 (some centres not stated),,0.5 nM (active)
CC(CCC(=O)O)C1CCC2C3C(=O)C[C@@H]4CC(=O)CC[C@@]4(C)C3CC(=O)[C@]12C (some centres not stated),3,
C[n+]1c2cc(N)ccc2cc2ccc(N)cc21,,1070 nM (active)
O=C(OC[C@@H]1O[C@@](O)(COC(=O)c2cccnc2)[C@H](OC(=O)c2cccnc2)[C@H]1OC(=O)c1cccnc1)c1cccnc1,-6.68,
O=[N+]([O-])O[C@H]1CO[C@H]2[C@@H]1OC[C@H]2O,-6.05,
COc1cccc(OC)c1C(=O)NC1C(=O)N2C1SC(C)(C)C2C(=O)O (configuration not stated),1.47,
NC[C@@H]1O[C@H](OC2[C@@H](CO)O[C@@H](OC3[C@H](O)[C@H](N)C[C@H](N)[C@H]3OC3O[C@H](CO)[C@@H](O)[C@H](O)[C@@H]3N)[C@H]2O)C(N)[C@H](O)[C@@H]1O (some centres not stated),0.947,
Cc1ccc(S(=O)(=O)NC(=O)NC(C)Cc2ccccc2)cc1 (configuration not stated),2.11,
OCCOC[C@H]1O[C@H](OCCO)[C@H](OCCO)[C@@H](OCCO)[C@@H]1OCCO (tested in a mixture with another compound),-1.47,
C[S+](C)CC[C@H](N)C(=O)O,0.867,
CC[C@@H]1/C=C(\C)C[C@H](C)C[C@H](OC)[C@H]2O[C@@](O)(C(=O)C(=O)N3CCCC[C@H]3C(=O)O[C@H](/C(C)=C/[C@@H]3CC[C@H](Cl)[C@H](OC)C3)[C@H](C)[C@@H](O)CC1=O)[C@H](C)C[C@@H]2OC,-13.1,
